The supplement of paper PMC4466140

How the values were obtained:
Experiment in all cases: SPOT peptide array binding signal intensity (averaged, normalized) (arbitrary units (background-subtracted, floor 0; scale differs between SH3 domains)); higher = stronger binding of the SH3 domain to the peptide
AgAbp1 = molecular target: AgAbp1
How it was run: (§1)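 Binding signal is given in arbitrary units that differ between domains and is the normalized, background-subtracted spot intensity averaged across replicates. Each GST-SH3 fusion from one of four yeast species was made in E. coli BL21(DE3), purified on glutathione Sepharose and incubated at 10 μg/ml overnight at 4°C on cellulose-bound synthetic 15-mer peptides in which cysteines were replaced by serines. Detection used anti-GST antibody, an HRP anti-mouse secondary and luminol, followed by imaging and Genespotter quantification.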

AgBbc1 = molecular target: AgBbc1
How it was run: as §1

AgBem1-D1 = molecular target: AgBem1-D1
How it was run: as §1

AgBzz1-D1 = molecular target: AgBzz1-D1
How it was run: as §1

AgBzz1-D2 = molecular target: AgBzz1-D2
How it was run: as §1

AgCyk3 = molecular target: AgCyk3
How it was run: as §1

AgFus1 = molecular target: AgFus1
How it was run: as §1

AgHof1 = molecular target: AgHof1
How it was run: as §1

AgHse1 = molecular target: AgHse1
How it was run: as §1

AgLsb1 = molecular target: AgLsb1
How it was run: as §1

AgLsb4 = molecular target: AgLsb4
How it was run: as §1

AgMyo5 = molecular target: AgMyo5
How it was run: as §1

AgNbp2 = molecular target: AgNbp2
How it was run: as §1

AgRvs167 = molecular target: AgRvs167
How it was run: as §1

AgSho1 = molecular target: AgSho1
How it was run: as §1

AgSla1-D1-D2 = molecular target: AgSla1-D1-D2
How it was run: as §1

AgSla1-D3 = molecular target: AgSla1-D3
How it was run: as §1

CaAbp1-D1 = molecular target: CaAbp1-D1
How it was run: as §1

CaAbp1-D2 = molecular target: CaAbp1-D2
How it was run: as §1

CaBbc1 = molecular target: CaBbc1
How it was run: as §1

CaBem1-D1 = molecular target: CaBem1-D1
How it was run: as §1

CaBzz1-D1 = molecular target: CaBzz1-D1
How it was run: as §1

CaBzz1-D2 = molecular target: CaBzz1-D2
How it was run: as §1

CaCyk3 = molecular target: CaCyk3
How it was run: as §1

CaFus1 = molecular target: CaFus1
How it was run: as §1

CaHof1 = molecular target: CaHof1
How it was run: as §1

CaHse1 = molecular target: CaHse1
How it was run: as §1

CaLsb1 = molecular target: CaLsb1
How it was run: as §1

CaLsb4 = molecular target: CaLsb4
How it was run: as §1

CaMyo5 = molecular target: CaMyo5
How it was run: as §1

CaNbp2 = molecular target: CaNbp2
How it was run: as §1

CaRvs167 = molecular target: CaRvs167
How it was run: as §1

CaRvs167-3 = molecular target: CaRvs167-3
How it was run: as §1

CaSho1 = molecular target: CaSho1
How it was run: as §1

CaSla1-D1-D2 = molecular target: CaSla1-D1-D2
How it was run: as §1

CaSla1-D3 = molecular target: CaSla1-D3
How it was run: as §1

ScAbp1 = molecular target: ScAbp1
How it was run: as §1

ScBbc1 = molecular target: ScBbc1
How it was run: as §1

ScBem1-D1 = molecular target: ScBem1-D1
How it was run: as §1

ScBzz1-D1 = molecular target: ScBzz1-D1
How it was run: as §1

ScBzz1-D2 = molecular target: ScBzz1-D2
How it was run: as §1

ScCyk3 = molecular target: ScCyk3
How it was run: as §1

ScFus1 = molecular target: ScFus1
How it was run: as §1

ScHof1 = molecular target: ScHof1
How it was run: as §1

ScHse1 = molecular target: ScHse1
How it was run: as §1

ScLsb1 = molecular target: ScLsb1
How it was run: as §1

ScLsb2 = molecular target: ScLsb2
How it was run: as §1

ScLsb3 = molecular target: ScLsb3
How it was run: as §1

ScLsb4 = molecular target: ScLsb4
How it was run: as §1

ScMyo3 = molecular target: ScMyo3
How it was run: as §1

ScMyo5 = molecular target: ScMyo5
How it was run: as §1

ScNbp2 = molecular target: ScNbp2
How it was run: as §1

ScPex13 = molecular target: ScPex13
How it was run: as §1

ScRvs167 = molecular target: ScRvs167
How it was run: as §1

ScSho1 = molecular target: ScSho1
How it was run: as §1

ScSla1-D1-D2 = molecular target: ScSla1-D1-D2
How it was run: as §1

ScSla1-D3 = molecular target: ScSla1-D3
How it was run: as §1

SpAbp1-D1 = molecular target: SpAbp1-D1
How it was run: as §1

SpBbc1 = molecular target: SpBbc1
How it was run: as §1

SpBzz1-D1 = molecular target: SpBzz1-D1
How it was run: as §1

SpBzz1-D2 = molecular target: SpBzz1-D2
How it was run: as §1

SpCyk3 = molecular target: SpCyk3
How it was run: as §1

SpHof1 = molecular target: SpHof1
How it was run: as §1

SpHof1-2 = molecular target: SpHof1-2
How it was run: as §1

SpHof1-3 = molecular target: SpHof1-3
How it was run: as §1

SpHse1 = molecular target: SpHse1
How it was run: as §1

SpLsb1 = molecular target: SpLsb1
How it was run: as §1

SpLsb4 = molecular target: SpLsb4
How it was run: as §1

SpMyo1 = molecular target: SpMyo1
How it was run: as §1

SpNbp2 = molecular target: SpNbp2
How it was run: as §1

SpPex13 = molecular target: SpPex13
How it was run: as §1

SpRvs167 = molecular target: SpRvs167
How it was run: as §1

SpSla1-D1-D2 = molecular target: SpSla1-D1-D2
How it was run: as §1

SpSla1-D3 = molecular target: SpSla1-D3
How it was run: as §1

B1: unnamed (peptide)
chain: KKAPPPVVKPKPRNF
AgAbp1
  SPOT peptide array binding signal intensity: 4680
AgBbc1
  SPOT peptide array binding signal intensity: 58
AgBem1-D1
  SPOT peptide array binding signal intensity: 44.5
AgBzz1-D1
  SPOT peptide array binding signal intensity: 316
AgBzz1-D2
  SPOT peptide array binding signal intensity: 101
AgCyk3
  SPOT peptide array binding signal intensity: ≤ 0
AgFus1
  SPOT peptide array binding signal intensity: 31
AgHof1
  SPOT peptide array binding signal intensity: 63.5
AgHse1
  SPOT peptide array binding signal intensity: 39
AgLsb1
  SPOT peptide array binding signal intensity: 1.75
AgLsb4
  SPOT peptide array binding signal intensity: 12.5
AgMyo5
  SPOT peptide array binding signal intensity: ≤ 0
AgNbp2
  SPOT peptide array binding signal intensity: 45
AgRvs167
  SPOT peptide array binding signal intensity: 6
AgSho1
  SPOT peptide array binding signal intensity: 15
AgSla1-D1-D2
  SPOT peptide array binding signal intensity: 8
AgSla1-D3
  SPOT peptide array binding signal intensity: 32.5
CaAbp1-D1
  SPOT peptide array binding signal intensity: 3270
CaAbp1-D2
  SPOT peptide array binding signal intensity: 6180
CaBbc1
  SPOT peptide array binding signal intensity: 154
CaBem1-D1
  SPOT peptide array binding signal intensity: 15.5
CaBzz1-D1
  SPOT peptide array binding signal intensity: 1220
CaBzz1-D2
  SPOT peptide array binding signal intensity: 2260
CaCyk3
  SPOT peptide array binding signal intensity: 5
CaFus1
  SPOT peptide array binding signal intensity: 45.5
CaHof1
  SPOT peptide array binding signal intensity: 1
CaHse1
  SPOT peptide array binding signal intensity: 1.25
CaLsb1
  SPOT peptide array binding signal intensity: 2.5
CaLsb4
  SPOT peptide array binding signal intensity: 15.5
CaMyo5
  SPOT peptide array binding signal intensity: 1.5
CaNbp2
  SPOT peptide array binding signal intensity: 36.5
CaRvs167
  SPOT peptide array binding signal intensity: 11
CaRvs167-3
  SPOT peptide array binding signal intensity: 8
CaSho1
  SPOT peptide array binding signal intensity: 23
CaSla1-D1-D2
  SPOT peptide array binding signal intensity: 3160
CaSla1-D3
  SPOT peptide array binding signal intensity: 4.75
ScAbp1
  SPOT peptide array binding signal intensity: 7880
ScBbc1
  SPOT peptide array binding signal intensity: 3
ScBem1-D1
  SPOT peptide array binding signal intensity: 6
ScBzz1-D1
  SPOT peptide array binding signal intensity: 178
ScBzz1-D2
  SPOT peptide array binding signal intensity: 60
ScCyk3
  SPOT peptide array binding signal intensity: 7
ScFus1
  SPOT peptide array binding signal intensity: 15
ScHof1
  SPOT peptide array binding signal intensity: 3.5
ScHse1
  SPOT peptide array binding signal intensity: 61
ScLsb1
  SPOT peptide array binding signal intensity: 20.5
ScLsb2
  SPOT peptide array binding signal intensity: 2
ScLsb3
  SPOT peptide array binding signal intensity: ≤ 0
ScLsb4
  SPOT peptide array binding signal intensity: 3.5
ScMyo3
  SPOT peptide array binding signal intensity: ≤ 0
ScMyo5
  SPOT peptide array binding signal intensity: ≤ 0
ScNbp2
  SPOT peptide array binding signal intensity: 32
ScPex13
  SPOT peptide array binding signal intensity: 0.5
ScRvs167
  SPOT peptide array binding signal intensity: 5.17
ScSho1
  SPOT peptide array binding signal intensity: 37.5
ScSla1-D1-D2
  SPOT peptide array binding signal intensity: 3640
ScSla1-D3
  SPOT peptide array binding signal intensity: 17
SpAbp1-D1
  SPOT peptide array binding signal intensity: 2160
SpBbc1
  SPOT peptide array binding signal intensity: 0.75
SpBzz1-D1
  SPOT peptide array binding signal intensity: 318
SpBzz1-D2
  SPOT peptide array binding signal intensity: 0.5
SpCyk3
  SPOT peptide array binding signal intensity: 1
SpHof1
  SPOT peptide array binding signal intensity: 12
SpHof1-2
  SPOT peptide array binding signal intensity: 13.2
SpHof1-3
  SPOT peptide array binding signal intensity: 31
SpHse1
  SPOT peptide array binding signal intensity: 117
SpLsb1
  SPOT peptide array binding signal intensity: 1140
SpLsb4
  SPOT peptide array binding signal intensity: 27
SpMyo1
  SPOT peptide array binding signal intensity: 7
SpNbp2
  SPOT peptide array binding signal intensity: 43
SpPex13
  SPOT peptide array binding signal intensity: 3.5
SpRvs167
  SPOT peptide array binding signal intensity: ≤ 0
SpSla1-D1-D2
  SPOT peptide array binding signal intensity: 5.5
SpSla1-D3
  SPOT peptide array binding signal intensity: 10.5

B2: unnamed (peptide)
chain: HKVLRPFLLRRLKKD
SpBzz1-D2
  SPOT peptide array binding signal intensity: 7.63e-06
SpCyk3
  SPOT peptide array binding signal intensity: 1.5
SpHof1
  SPOT peptide array binding signal intensity: 74.8
SpHof1-2
  SPOT peptide array binding signal intensity: 4
SpHof1-3
  SPOT peptide array binding signal intensity: 1720
SpHse1
  SPOT peptide array binding signal intensity: 2230
SpLsb1
  SPOT peptide array binding signal intensity: ≤ 0
SpLsb4
  SPOT peptide array binding signal intensity: ≤ 0
SpMyo1
  SPOT peptide array binding signal intensity: 2.62
SpNbp2
  SPOT peptide array binding signal intensity: 222
SpPex13
  SPOT peptide array binding signal intensity: 13.5
SpRvs167
  SPOT peptide array binding signal intensity: 0.333
SpSla1-D1-D2
  SPOT peptide array binding signal intensity: ≤ 0
SpSla1-D3
  SPOT peptide array binding signal intensity: 5.5
